Compounds with a hit are over-represented: about 4% of the library has one in this group of screens.
EWS-Fli block = blocks EWS/Fli oncoprotein-driven transcription; inhibition, % at 12.6 µM; AID 651661; A673 NR0B1-luciferase reporter, viability-normalised; actives 0.67% (n = 350,000);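 active = mean inhibition of at least 50% after viability correction, with every replicate also passing that limit; inconclusive = mean reaches 50% but only one of two replicates passes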;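 note: firefly luciferase signal divided by Alamar Blue viability fluorescence both relative to DMSO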
MITF TRPM1 HTS = MITF TRPM1 promoter activation in melanoma cells; SK-MEL-5 TRPM1-promoter luciferase, 24 h; % of positive control, neutral wells = 0; activation, % at 12.5 µM; actives 0.75% (n = 300,000); AID 588334;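 active = mean activation of at least 80% with every replicate also reaching 80%; inconclusive = mean reaches 80% but some replicate falls short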;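 note: 0% = neutral control wells and 100% = parthenolide positive control wells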
MITF TRPM1 inh = inhibitors of MITF-driven TRPM1 promoter in melanoma cells; AID 488899; inhibition, % at 12.5 µM; actives 0.83% (n = 330,000); SK-MEL-5 TRPM1 promoter luciferase, 24 h;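 active = mean inhibition across replicates of 60% or more, whatever share of single replicates reaches that level; inconclusive = some that reach 60%, reason not given; inactive = mean inhibition across replicates below 60%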
esBAF inh = blocks esBAF chromatin remodeling in mouse ES cells; actives 2% (n = 350,000); Bmi1-luciferase knock-in reporter, 24 h; 100% = twice the neutral-well signal; reporter increase, % at 12.5 µM; in the data active = activation above about 40%; inconclusive = no clear call, values can overlap the other calls;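 note: 0% = median of the plate's neutral control wells and 100% = double that signal; a rise in the Bmi1 reporter signal indicates esBAF inhibition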
PAX8 reporter = PAX8 transcriptional activity inhibition; RMG-I TPO-luciferase reporter, SteadyGlo, 24 h; inhibition, % at 12.6 µM; actives 1.2% (n = 360,000); AID 652154;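 active = mean replicate inhibition at least 60% with every replicate also reaching 60%; inconclusive = only one of the two criteria is met; inactive = mean below 60% and not all replicates reaching 60%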;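 note: luciferase light reporting Pax8 driven TPO promoter activity; plate controls were median of neutral control wells for no effect and mitoxantrone controls for full effect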
Wnt bcat act = Wnt/beta-catenin pathway activation; Wnt/beta-catenin reporter cell assay, activator, plate reader; activation, % at 9.35 µM; actives 1.2% (n = 300,000); in the data active = activation above about 30%, passing the limit was not always enough; inconclusive = no clear call, values can overlap the other calls;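 note: 0% = neutral control wells and 100% = positive control wells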
Starred values were filed as active, the others as inactive.

`CCN(CC)C(=O)c1ccc2nc3ccccc3nc2c1` gave EWS-Fli block -36.1, MITF TRPM1 HTS -48.1, MITF TRPM1 inh 51.0, PAX8 reporter 2.0 and Wnt bcat act 27.5.
c1ccc(-c2nc3nc4ccccc4nc3n2Cc2ccco2)cc1 was read as MITF TRPM1 HTS 34.1, MITF TRPM1 inh -32.8, PAX8 reporter -73.8 and Wnt bcat act 44.0*.
CC(C)c1ccc(/C=N/NC(=O)CC(=O)NC2CCCCC2)cc1 was read as EWS-Fli block -1.1, MITF TRPM1 HTS -17.2, MITF TRPM1 inh 18.0, esBAF inh -0.7, PAX8 reporter -10.5 and Wnt bcat act -2.7.
Screening CN1CCN(Cc2nc3ccccc3c(=O)n2Cc2nc(-c3ccc4ccccc4c3)cs2)CC1 returned EWS-Fli block 39.6, MITF TRPM1 HTS -87.8, MITF TRPM1 inh 88.1*, PAX8 reporter 17.2 and Wnt bcat act 1.3.
O=C(Nc1ccc(N2CCOCC2)c(Cl)c1)c1ccc(Br)o1 was read as MITF TRPM1 HTS 105.5*, MITF TRPM1 inh -93.7, esBAF inh 60.4*, PAX8 reporter -143.5 and Wnt bcat act 52.9*.
For O=C(O)Cc1csc(NC(=O)c2ccco2)n1 the results were MITF TRPM1 inh -2.3, esBAF inh -1.8 and Wnt bcat act -0.4.
Screening O=C(CSc1nccn1Cc1ccccc1)Nc1ccccc1 returned EWS-Fli block -6.0, MITF TRPM1 HTS 15.0, MITF TRPM1 inh -11.3, esBAF inh 15.3, PAX8 reporter -25.8 and Wnt bcat act 0.8.
Cc1ccc(N=Nc2ccc3ccccc3c2O)cc1 was read as EWS-Fli block 54.7*, MITF TRPM1 inh 20.8, esBAF inh -76.7, PAX8 reporter -26.1 and Wnt bcat act -1.7.
Screening O=C(Nc1cccc(Cl)c1)N1C[C@H]2[C@@H](c3ccccc31)[C@H](CO)N2Cc1ccccc1Cl returned EWS-Fli block 8.2, esBAF inh 7.2 and PAX8 reporter 29.8.
For Cn1ncc(Cl)c1C(=O)Nc1ccc2c(c1)CCC2 the results were MITF TRPM1 HTS 29.2, MITF TRPM1 inh -28.3, esBAF inh 51.9*, PAX8 reporter -167.5 and Wnt bcat act 23.7.
Screening Cc1ccccc1-n1c(C)nnc1SCc1nc2ccccc2s1 returned EWS-Fli block -93.5, MITF TRPM1 HTS 25.9, MITF TRPM1 inh -17.6, esBAF inh 69.4* and Wnt bcat act 20.4.
`O=C(Nc1ccc(Cl)cc1)c1cccs1` gave MITF TRPM1 HTS 57.8, MITF TRPM1 inh -61.5, esBAF inh 52.3* and Wnt bcat act 26.1.
CN(C)CCOc1ccc(-c2c(-c3ccsc3)sc3ccccc23)cc1 was read as EWS-Fli block 4.2, MITF TRPM1 HTS -2.3, MITF TRPM1 inh 3.5, esBAF inh 2.5, PAX8 reporter -10.1 and Wnt bcat act -4.4.
Screening CCCN(C)C[C@H]1Oc2ncc(-c3cccc(C#N)c3)cc2C(=O)N([C@H](C)CO)C[C@@H]1C returned EWS-Fli block -3.9 and esBAF inh 1.1.
Screening COC(=O)c1ccc(COC(=O)c2ccc(SC)cc2OC)cc1 returned EWS-Fli block -28.8, MITF TRPM1 HTS 16.7, MITF TRPM1 inh -12.6, esBAF inh 62.8*, PAX8 reporter -164.8 and Wnt bcat act -4.4.
CO[C@@H]1CN(C)C(=O)c2cc(NC(=O)Cc3ccccc3)ccc2OC[C@H](C)N(C(=O)c2ccccc2F)C[C@@H]1C was read as EWS-Fli block 2.4, esBAF inh 3.0 and PAX8 reporter 17.0.
COc1ccccc1C(O)Cc1nc2ccccc2n1C (stereo not drawn) was read as MITF TRPM1 HTS 68.2, MITF TRPM1 inh -67.3 and esBAF inh 48.3*.
S=C(Nc1cccc2ccccc12)NC1CCCCC1 was read as EWS-Fli block -29.7, MITF TRPM1 HTS 7.1, MITF TRPM1 inh -5.2, esBAF inh 57.4*, PAX8 reporter -43.5 and Wnt bcat act 15.1.
Screening O=C(C[n+]1cccc(Br)c1)c1ccc(-c2ccccc2)cc1 returned EWS-Fli block 3.3, MITF TRPM1 HTS 14.9, MITF TRPM1 inh -11.2, esBAF inh 44.4*, PAX8 reporter 7.6 and Wnt bcat act 1.6.
Brc1ccc(/C=N/Nc2ccccn2)cc1 was read as EWS-Fli block -90.4, MITF TRPM1 HTS 49.7, MITF TRPM1 inh -39.9, esBAF inh 69.8*, PAX8 reporter -94.0 and Wnt bcat act 15.9.
For Cc1ccc(/C=C/C(=O)N2CCc3ccccc3C2)cc1 the results were MITF TRPM1 HTS 21.2, MITF TRPM1 inh -22.1, esBAF inh 48.4* and Wnt bcat act -3.0.
`O=C1OC2(CCCCC2)OC(=O)C1=CNc1ccc2c(c1)OCO2` gave MITF TRPM1 HTS 35.2, MITF TRPM1 inh -36.7, esBAF inh 56.6* and PAX8 reporter -25.3.
Screening O=C(Nc1cc(F)ccc1F)N[C@@H]1CC[C@@H](CCn2cc(C3CC3)nn2)O[C@H]1CO returned EWS-Fli block 0.2, esBAF inh 3.0 and PAX8 reporter 2.6.
For CCn1c(=N)n(CC(=O)c2ccc(Br)s2)c2ccccc21 the results were EWS-Fli block -55.1, MITF TRPM1 HTS 34.0, MITF TRPM1 inh -39.0, esBAF inh 59.3*, PAX8 reporter -3.0 and Wnt bcat act -10.9.
Brc1ccc(N=Nc2ccc3ccccc3n2)cc1 was read as EWS-Fli block 77.4*, MITF TRPM1 inh 54.9, PAX8 reporter 78.5* and Wnt bcat act -10.6.
Screening Oc1ccc(N=Cc2ccc(OCc3ccccc3)cc2)cc1 returned EWS-Fli block -63.1, MITF TRPM1 HTS -34.5, MITF TRPM1 inh 38.6, esBAF inh 48.2*, PAX8 reporter -91.6 and Wnt bcat act 14.6.
For Cc1ccc2oc(C(=O)NC3CCS(=O)(=O)C3)c(C)c2c1 (stereo not drawn) the results were EWS-Fli block -17.9, MITF TRPM1 HTS 9.9, MITF TRPM1 inh -7.0 and Wnt bcat act 2.0.
CC[C@H](C)Cc1cn([C@@H](CCCCNC(=O)OC(C)(C)C)C(=O)NCCCCCCCCCCC(=O)N2CCN(C(=O)OC(C)(C)C)CC2)nn1 was read as EWS-Fli block 22.9, MITF TRPM1 HTS -67.1, MITF TRPM1 inh 68.2*, esBAF inh 14.0, PAX8 reporter 26.5 and Wnt bcat act -16.5.
`c1ccc2sc(Sc3ncnc4sccc34)nc2c1` gave EWS-Fli block -24.1, MITF TRPM1 HTS 1.6, MITF TRPM1 inh -5.6, PAX8 reporter 46.9 and Wnt bcat act -4.6.
For CC=Cc1ccc2n(c1=O)C[C@H]1[C@H](CO)[C@@H](C(=O)Nc3ccc(-c4ccccc4)cc3)N(CC)[C@@H]21 (mixture of isomers) the results were EWS-Fli block 5.1 and esBAF inh 46.2*.
O=C(Nc1cccc(S(=O)(=O)NC2=NCCC2)c1)c1ccccc1 was read as EWS-Fli block -9.5, esBAF inh -7.4, PAX8 reporter -17.1 and Wnt bcat act -2.8.

Screening results (PubChem BioAssay)
